Test results: PubChem BioAssay (Tox21)
Values without a mark were called inactive. Records with an inconclusive call do not appear. A call without a number means that no potency is given here. Calls of active or inactive are those of the source. Unless noted, the call rests on the fitted dose curve; in most records, active means well fitted curve in the direction sought with a large enough effect in the repeat runs; inconclusive means weak or mixed curves; inactive means no such curve, though single readings can be large; an effect the other way counts as inactive or inconclusive.

Tests used:
[1] = qHTS assay to identify small molecule antagonists of the glucocorticoid receptor (GR) signaling pathway - cell viability counter screen (AID 720693); further: nearly all actives have a fitted effect of over 55% in size
[2] = qHTS assay for identifying genotoxic compounds that show differential cytotoxicity against isogenic chicken DT40 cell lines with known DNA damage response pathways - Rev3 mutant cell line (AID 743014); further: nearly all actives have a fitted effect of over 55% in size; further: potency means the concentration at half of the fitted maximal effect
[3] = qHTS assay for identifying genotoxic compounds that show differential cytotoxicity against isogenic chicken DT40 cell lines with known DNA damage response pathways - Rad54/Ku70 mutant cell line (AID 743015); further: nearly all actives have a fitted effect of over 60% in size; further: potency means the concentration at half of the fitted maximal effect
[4] = qHTS assay to identify small molecule antagonists of the androgen receptor (AR) signaling pathway - cell viability counter screen (AID 743033; further: nearly all actives have a fitted effect of over 45% in size)
[5] = qHTS assay to identify small molecule antagonists of the androgen receptor (AR) signaling pathway using the MDA cell line - cell viability counter screen (AID 743041; further: nearly all actives have a fitted effect of over 45% in size)
Summary of the method: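 Compound exposure lasted 16 h at 37C in MDA-kb2 AR-luc cells stimulated with R1881. Protease-based CellTiter-Fluor reagent was applied for the final 30 min and fluorescence measured.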

[6] = qHTS assay to identify small molecule antagonists of the thyroid receptor (TR) signaling pathway - cell viability counter screen (AID 743064); further: nearly all actives have a fitted effect of over 50% in size
Summary of the method: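 In rat pituitary GH3.TRE-Luc reporter cells co-exposed to compound and 1 nM T3 for 23.5 h, cytotoxicity was assessed with CellTiter-Fluor in the same wells, read by fluorescence.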

[7] = qHTS assay to identify small molecule antagonists of the thyroid receptor (TR) signaling pathway (AID 743065); further: series mostly up to about 70 µM; nearly all actives have a fitted effect of over 55% in size
Summary of the method: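 GH3.TRE-Luc rat pituitary cells (two TREs driving luciferase) were dosed with compound, then stimulated with 1 nM T3 (final) for 23.5 h at 37 C. ONE-Glo luminescence was the read-out, with CellTiter-Fluor fluorescence as the cytotoxicity counter-screen.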

[8] = system: thyroid hormone receptor (rat, GH3 cells); experiment: qHTS assay to identify small molecule agonists of the thyroid receptor (TR) signaling pathway (AID 743066; calls by dose curve)
[9] = qHTS assay to identify small molecule antagonists of the estrogen receptor alpha (ER-alpha) signaling pathway - cell viability counter screen (AID 743074; calls by dose curve; further: nearly all actives have a fitted effect of over 45% in size)
[10] = qHTS assay to identify small molecule antagonists of the estrogen receptor alpha (ER-alpha) signaling pathway using the BG1 cell line - cell viability counter screen (AID 743081);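 further: compound given together with 17beta-estradiol as the ER stimulus; series mostly up to about 70 µM; nearly all actives have a fitted effect of over 45% in size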
[11] = qHTS assay for identifying genotoxic compounds that show differential cytotoxicity against isogenic chicken DT40 cell lines with known DNA damage response pathways - wild type cell line (AID 743012); further: nearly all actives have a fitted effect of over 60% in size
Summary of the method: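 300 wt DT40 cells/well; cpd (DMSO) pintool-transferred after ~0.5 h at 37 C/5% CO2; 40 h incubation; CellTiter-Glo added, 30 min RT; luminescence read.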

[12] = biological target: Estrogen receptor (Homo sapiens) (UniProt P03372); experiment: qHTS assay to identify small molecule antagonists of the estrogen receptor alpha (ER-alpha) signaling pathway (AID 743069; active means well fitted curve in the direction sought with a large enough effect in the signal ratio in the repeat runs, not every such curve was filed as active; the % refers to the signal ratio)
Sequence of Estrogen receptor (Homo sapiens) (P03372 whole entry, looked up): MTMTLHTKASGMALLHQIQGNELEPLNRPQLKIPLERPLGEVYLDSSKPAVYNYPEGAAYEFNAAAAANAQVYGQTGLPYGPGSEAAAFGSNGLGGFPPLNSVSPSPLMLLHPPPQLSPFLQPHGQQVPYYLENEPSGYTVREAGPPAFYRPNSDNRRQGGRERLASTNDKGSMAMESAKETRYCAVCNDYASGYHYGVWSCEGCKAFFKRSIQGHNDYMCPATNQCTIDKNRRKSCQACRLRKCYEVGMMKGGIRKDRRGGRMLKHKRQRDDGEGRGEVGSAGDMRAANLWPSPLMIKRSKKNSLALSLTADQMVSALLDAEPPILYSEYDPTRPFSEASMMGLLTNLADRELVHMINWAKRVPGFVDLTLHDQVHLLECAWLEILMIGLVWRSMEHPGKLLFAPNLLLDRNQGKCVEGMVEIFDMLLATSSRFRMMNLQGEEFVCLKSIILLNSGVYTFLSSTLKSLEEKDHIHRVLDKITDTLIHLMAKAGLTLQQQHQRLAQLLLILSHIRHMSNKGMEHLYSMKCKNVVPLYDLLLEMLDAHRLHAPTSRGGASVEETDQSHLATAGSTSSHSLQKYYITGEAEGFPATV
Summary of the method: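 In this cell-based reporter format, GripTite HEK293 cells harbouring ER-alpha-UAS-bla were grown overnight with 2% charcoal-stripped FBS, dosed with DMSO-dissolved compounds, then challenged with 17beta-estradiol. After 18 hr at 37C, beta-lactamase activity was detected by FRET fluorescence.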

[13] = biological target: Estrogen receptor (Homo sapiens) (UniProt P03372); experiment: qHTS assay to identify small molecule agonists of the estrogen receptor alpha (ER-alpha) signaling pathway (AID 743075; calls by dose curve)
Aromatase (Homo sapiens) = Aromatase (Homo sapiens) (UniProt P11511); experiment: qHTS assay to identify aromatase inhibitors (AID 743083); further: series mostly up to about 70 µM; nearly all actives have a fitted effect of over 55% in size
Sequence of Aromatase (Homo sapiens) (P11511 whole entry, looked up): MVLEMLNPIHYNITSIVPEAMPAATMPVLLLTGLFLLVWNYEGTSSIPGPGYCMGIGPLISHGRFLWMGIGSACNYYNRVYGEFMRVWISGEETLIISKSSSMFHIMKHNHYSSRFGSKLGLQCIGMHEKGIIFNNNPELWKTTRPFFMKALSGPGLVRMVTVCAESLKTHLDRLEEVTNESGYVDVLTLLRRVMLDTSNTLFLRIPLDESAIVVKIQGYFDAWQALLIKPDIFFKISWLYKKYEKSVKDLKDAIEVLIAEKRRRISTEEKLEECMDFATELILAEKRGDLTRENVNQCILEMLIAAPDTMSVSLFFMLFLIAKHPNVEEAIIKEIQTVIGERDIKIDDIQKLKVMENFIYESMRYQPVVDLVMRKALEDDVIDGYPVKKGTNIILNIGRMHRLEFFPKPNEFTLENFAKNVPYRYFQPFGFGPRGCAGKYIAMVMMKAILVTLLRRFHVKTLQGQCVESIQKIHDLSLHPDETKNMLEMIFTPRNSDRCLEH

[14] = biological target: Estrogen receptor (Homo sapiens) (UniProt P03372); experiment: qHTS assay to identify small molecule agonists of the estrogen receptor alpha (ER-alpha) signaling pathway using the BG1 cell line (AID 743079); further: nearly all actives have a fitted effect of over 20% in size; further: potency means the concentration at half of the fitted maximal effect
[15] = qHTS assay to identify small molecule antagonists of the estrogen receptor alpha (ER-alpha) signaling pathway using the BG1 cell line (AID 743080; calls by dose curve;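 further: BG1 cells stimulated with 17beta-estradiol alongside compound; series mostly up to about 70 µM; nearly all actives have a fitted effect of over 25% in size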)
Summary of the method: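 BG1Luc4E2, endogenous ER-alpha, 4xERE-luc; 5 d charcoal-stripped FBS, phenol red free; 24 h plating; cpd + 17beta-estradiol 21.5 h, 37 C/5% CO2; CellTiter-Fluor viability 30 min, then ONE-Glo luciferase 30 min RT.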

[16] = biological target: Androgen receptor (Homo sapiens) (UniProt P10275); experiment: qHTS assay to identify small molecule agonists of the androgen receptor (AR) signaling pathway (AID 743036; active means well fitted activation curve with a large enough effect in the signal ratio in the repeat runs, with a control signal flat, not every such curve was filed as active; the % refers to the signal ratio)
Sequence of Androgen receptor (Homo sapiens) (P10275 whole entry, looked up): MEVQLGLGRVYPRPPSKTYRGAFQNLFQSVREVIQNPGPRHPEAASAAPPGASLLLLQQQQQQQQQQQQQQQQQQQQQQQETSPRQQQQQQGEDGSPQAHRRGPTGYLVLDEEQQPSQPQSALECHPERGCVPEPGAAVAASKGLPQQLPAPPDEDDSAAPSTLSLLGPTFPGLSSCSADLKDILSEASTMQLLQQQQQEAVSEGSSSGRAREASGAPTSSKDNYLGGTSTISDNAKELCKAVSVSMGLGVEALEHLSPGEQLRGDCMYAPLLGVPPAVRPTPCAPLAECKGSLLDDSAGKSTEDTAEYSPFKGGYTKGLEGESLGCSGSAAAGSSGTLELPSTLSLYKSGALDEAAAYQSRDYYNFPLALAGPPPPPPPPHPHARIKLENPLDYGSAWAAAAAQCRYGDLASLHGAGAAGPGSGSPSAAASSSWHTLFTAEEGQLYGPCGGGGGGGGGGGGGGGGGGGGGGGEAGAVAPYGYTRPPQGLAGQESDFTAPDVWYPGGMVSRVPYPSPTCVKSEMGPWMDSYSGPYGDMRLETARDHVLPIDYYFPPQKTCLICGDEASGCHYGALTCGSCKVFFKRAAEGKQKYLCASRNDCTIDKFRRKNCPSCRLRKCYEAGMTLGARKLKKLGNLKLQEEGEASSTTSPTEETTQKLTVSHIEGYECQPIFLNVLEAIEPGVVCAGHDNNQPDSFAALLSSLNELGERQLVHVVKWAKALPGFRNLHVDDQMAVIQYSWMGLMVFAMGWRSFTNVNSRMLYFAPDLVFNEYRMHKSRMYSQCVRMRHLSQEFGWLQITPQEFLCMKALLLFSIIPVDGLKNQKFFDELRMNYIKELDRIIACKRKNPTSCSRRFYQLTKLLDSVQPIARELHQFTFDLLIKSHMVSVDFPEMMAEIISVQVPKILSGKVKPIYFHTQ
Summary of the method: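 Cell-based FRET reporter assay: HEK293 line with a UAS-beta-lactamase construct, compounds added in DMSO, 16 h exposure at 37C, then 2 h substrate step at room temperature and fluorescence intensity read.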

[17] = biological target: Androgen receptor (Homo sapiens) (UniProt P10275); experiment: qHTS assay to identify small molecule agonists of the androgen receptor (AR) signaling pathway using the MDA cell line (AID 743040; further: nearly all actives have a fitted effect of over 20% in size)
Summary of the method: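 Testing was done with the MDA-kb2 AR-luc line, a human breast carcinoma stably transfected with MMTV-luciferase containing AR and GR response elements. Cells were exposed 16 h at 37C before ONE-Glo luminescence detection.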

[18] = biological target: Androgen receptor (Homo sapiens) (UniProt P10275); experiment: qHTS assay to identify small molecule antagonists of the androgen receptor (AR) signaling pathway using the MDA cell line (AID 743042; further: nearly all actives have a fitted effect of over 55% in size)
Summary of the method: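 MDA-kb2 breast carcinoma cells carrying MMTV-luciferase (AR/GR responsive) were co-treated with compounds and the agonist R1881 for 16 h at 37C. Inhibition read as ONE-Glo luminescence; CellTiter-Fluor fluorescence measured in parallel for cytotoxicity.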

[19] = biological target: Androgen receptor (Homo sapiens) (UniProt P10275); experiment: qHTS assay to identify small molecule antagonists of the androgen receptor (AR) signaling pathway (AID 743035; active means well fitted inhibition curve with a large enough effect in the signal ratio in the repeat runs, not every such curve was filed as active; the % refers to the signal ratio)
Summary of the method: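 In this cell-based reporter screen, compounds were tested in concentration series against R1881-activated HEK293 cells expressing beta-lactamase under UAS control; after 16 h at 37C, FRET substrate was added and fluorescence read 2 h later.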

SMILES | Potency [1] | Potency [2] | Potency [3] | Potency [4] | Potency [5] | Potency [6] | Potency [7] | outcome [8] | outcome [9] | Potency [10] | Potency [11] | Potency [12] | Potency [13] | Potency (Aromatase (Homo sapiens)) | Potency [14] | Potency [15] | outcome [16] | outcome [17] | Potency [18] | Potency [19]
[O-][n+]1ccc(Cl)cc1 | inactive | inactive | inactive | inactive | inactive | inactive | inactive | inactive | inactive | inactive |  |  |  |  |  |  |  |  |  | 
Cc1cc(N)n(-c2ccccc2)n1 | inactive |  | inactive |  | inactive | inactive | inactive | inactive | inactive | inactive | inactive | inactive | inactive | inactive |  |  |  |  |  | 
CC(C)Oc1ccccc1O | inactive | inactive | inactive | inactive |  | inactive | inactive | inactive | inactive | inactive |  | inactive | inactive | inactive | inactive | inactive |  |  |  | 
C=CC(O)CCCCC (stereo not drawn) | inactive | inactive | inactive |  | inactive | inactive |  | inactive | inactive | inactive |  |  |  | inactive |  |  |  |  |  | 
Sc1nc(S)nc(S)n1 | inactive | inactive | inactive | inactive | inactive | inactive | inactive | inactive | inactive | inactive |  |  |  | inactive |  |  |  |  |  | 
O=S(=O)(O)c1cc(Cl)c(Cl)cc1Cl | inactive |  | inactive |  | inactive | inactive |  |  | inactive | inactive | inactive | inactive | inactive | inactive | inactive | inactive | inactive | inactive | inactive | 
COC(=O)/C=C/C(C)=C\C=C\C(C)=C\C=C\C=C(C)\C=C\C=C(C)\C=C\C(=O)O | inactive | 54.5 µM (active) |  | inactive | inactive | inactive | inactive | inactive | inactive | inactive |  | inactive | inactive | inactive |  |  | inactive | inactive | inactive | inactive
O=C(O)c1ccccc1-n1cc(C(=O)O)c(=O)c2cc(Nc3c(F)cc(F)cc3Cl)c(Cl)cc21 | inactive | inactive | inactive |  | inactive | inactive | inactive | inactive | inactive | inactive |  | inactive | inactive | inactive | inactive |  |  |  |  | 
CCN(CCCCOC(=O)c1ccc(OC)c(OC)c1)C(C)Cc1ccc(OC)cc1 (stereo not drawn) | inactive |  | inactive | inactive | inactive | inactive |  | inactive | inactive | inactive |  | inactive | inactive | inactive | inactive | inactive |  |  |  | 
C=C(C)C(=O)OCCCCCCCCCCOC(=O)C(=C)C | inactive | 30.6 µM (active) |  | inactive | inactive | inactive |  | inactive | inactive | inactive |  |  |  | inactive |  |  |  |  |  | 
O=c1[nH][nH]c2ccccc12 | inactive |  | inactive |  | inactive | inactive |  | inactive | inactive | inactive |  | inactive | inactive | inactive | inactive |  |  | inactive | inactive | 
O=C1CCCN1CCO | inactive | 54.5 µM (active) |  |  | inactive | inactive | inactive | inactive | inactive | inactive |  | inactive | inactive | inactive | inactive |  |  |  |  | 
CC(C)=CCCC(C)C=O (stereo not drawn) | inactive |  | 61.1 µM (active) | inactive | inactive | inactive | inactive | inactive | inactive | inactive |  | inactive | inactive | inactive | inactive | inactive |  |  |  | 
C=C[Si]1(C)O[Si](C)(C=C)O[Si](C)(C=C)O[Si](C)(C=C)O1 (stereo not drawn) | inactive |  |  | inactive | inactive | inactive | inactive | inactive | inactive | inactive |  |  |  | inactive |  |  |  |  |  | 
CS(C)=O | inactive |  |  | inactive | inactive | inactive | inactive | inactive | inactive | inactive |  |  |  | inactive |  |  |  |  |  | 
COc1ccc(C(=O)Nc2ccccc2)cc1[N+](=O)[O-] | inactive |  |  |  | inactive | inactive |  | inactive | inactive | inactive |  | inactive | inactive | inactive | 3.09 µM (active) |  |  |  |  | 
CC(C)(C(=O)O)c1ccc(C(O)CCCN2CCC(C(O)(c3ccccc3)c3ccccc3)CC2)cc1 (stereo not drawn) | inactive |  |  |  | inactive | inactive | inactive | inactive | inactive |  |  | inactive | inactive |  | inactive |  |  |  |  | 
CCCCOC(=O)C(C)Oc1ccc(Oc2ccc(C(F)(F)F)cn2)cc1 (stereo not drawn) | inactive |  |  | inactive | inactive | inactive |  | inactive | inactive | inactive |  |  | inactive |  | inactive |  |  |  |  | 
O=C(OCCCCCOC(=O)c1ccccc1)c1ccccc1 | inactive | 61.1 µM (active) |  | inactive | inactive | inactive |  | inactive | inactive | inactive |  | inactive | inactive | inactive |  |  |  |  |  | 
Cc1ccc2ccccc2c1[N+](=O)[O-] | inactive |  |  | inactive | inactive | inactive | inactive |  | inactive | inactive |  | inactive | inactive |  | inactive | inactive |  |  |  | 
C/C(=C(\CCO)SS/C(CCO)=C(\C)N(C=O)Cc1cnc(C)nc1N)N(C=O)Cc1cnc(C)nc1N | inactive |  | inactive | inactive | inactive | inactive | inactive | inactive | inactive | inactive |  | inactive | inactive | inactive | inactive | inactive |  |  |  | 
